Measured values published in PubChem BioAssay (NCI).
The panel holds about 79,000 compounds, 15% with a hit somewhere; the sample as a whole holds those more often. The source made the active and inactive calls. Cut-off read from the data, not from the text of the source: active = growth inhibition above about 70%; inactive = the rest.

Assays:
[1] = NCI Yeast Anticancer Drug Screen. Data for the rad52 strain (AID 147);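 note: 0% = growth of vehicle-treated control cultures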; details: S. cerevisiae rad52 mutant growth inhibition, stronger effect = higher value
Method in brief: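 Vehicle-treated cultures served as the reference for growth inhibition of compound-exposed yeast bearing a DNA repair mutation.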

[2] = NCI Yeast Anticancer Drug Screen. Data for the wt1 strain (AID 149);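 note: 0% = growth of vehicle-treated wt1 cultures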; details: S. cerevisiae wt1 strain (SPY 50644) growth inhibition, stronger effect = higher value
Method in brief: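 Measured: growth of wt1 yeast under compound versus vehicle treatment, reported as inhibition.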

[3] = NCI Yeast Anticancer Drug Screen. Data for the rad50EPP+ strain (AID 151);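 note: 0% = growth of vehicle-treated control cultures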; details: S. cerevisiae rad50 mutant strain, stronger effect = higher value
Method in brief: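 In this screen, rad50EPP+ yeast were exposed to compounds. Growth inhibition was scored against vehicle-treated controls.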

[4] = NCI Yeast Anticancer Drug Screen. Data for the mgt1 strain (AID 153); details: S. cerevisiae mgt1 mutant growth inhibition, stronger effect = higher value
Method in brief: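 mgt1 strain exposed; growth vs vehicle control recorded as inhibition.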

[5] = NCI Yeast Anticancer Drug Screen. Data for the rad50 strain (AID 155);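 note: 0% = growth of vehicle-only cultures of the same strain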; details: S. cerevisiae rad50 strain growth inhibition, stronger effect = higher value
Method in brief: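 Growth of the mutant yeast was measured after compound exposure and referenced to vehicle-treated cultures.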

[6] = NCI Yeast Anticancer Drug Screen. Data for the rad14 strain (AID 159);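 note: 0% = growth of vehicle-treated control cultures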; details: S. cerevisiae rad14 strain growth inhibition, stronger effect = higher value
Method in brief: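 Here, inhibition of yeast growth was measured after compound exposure, using a strain with a genetic defect in DNA damage repair and vehicle-treated cultures as the reference.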

[7] = NCI Yeast Anticancer Drug Screen. Data for the sgs1 mgt1 strain (AID 161);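 note: 0% = growth of cultures given vehicle only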; details: S. cerevisiae sgs1 mgt1 strain, stronger effect = higher value
Method in brief: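 Test agents were incubated with a DNA-repair-mutant yeast strain. Growth was then read and compared against vehicle-treated controls.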

[8] = NCI Yeast Anticancer Drug Screen. Data for the CLN2oe strain (AID 163);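 note: 0% = growth of vehicle-only control cultures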; details: S. cerevisiae CLN2oe strain, stronger effect = higher value
Method in brief: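 Inhibition relative to vehicle-treated yeast is reported. Cells: strain with genetic alteration in cell-cycle control, grown with compound.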

[9] = NCI Yeast Anticancer Drug Screen. Data for the cln2 rad14 strain (AID 165);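 note: 0% = growth equal to vehicle treated cultures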; details: S. cerevisiae cln2 rad14 strain, stronger effect = higher value
Method in brief: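 Each compound was tested on cln2 rad14 yeast. Inhibition of growth was calculated against vehicle-exposed controls.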

[10] = NCI Yeast Anticancer Drug Screen. Data for the bub3 strain (AID 167); details: S. cerevisiae bub3 mutant strain, stronger effect = higher value
Method in brief: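 Whole-cell yeast assay. The mutant strain was incubated with compounds, and growth inhibition was determined by comparison with vehicle-treated cells.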

[11] = NCI Yeast Anticancer Drug Screen. Data for the wt2 strain (AID 169);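 note: 0% = growth of vehicle-treated yeast cultures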; details: S. cerevisiae wt2 strain growth inhibition, stronger effect = higher value
Method in brief: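 Inhibition of yeast growth was determined after compound treatment, normalised to controls receiving only vehicle.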

[12] = NCI Yeast Anticancer Drug Screen. Data for the mlh1 strain (AID 171);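 note: 0% = growth of vehicle-treated control cultures of the same strain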; details: S. cerevisiae mlh1 strain growth inhibition, stronger effect = higher value
Method in brief: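 Vehicle-normalised growth inhibition of a repair- or checkpoint-altered yeast strain following compound treatment.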

[13] = NCI Yeast Anticancer Drug Screen. Data for the sgs1 strain (AID 173);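 note: 0% = growth of vehicle-only control cultures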; details: S. cerevisiae sgs1 mutant, stronger effect = higher value
Method in brief: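 Screen format: yeast with repair or checkpoint alterations, compound exposure, growth read relative to vehicle.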

[14] = NCI Yeast Anticancer Drug Screen. Data for the mlh1 rad18 strain (AID 175); details: S. cerevisiae mlh1 rad18 strain growth inhibition, stronger effect = higher value
Method in brief: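 Vehicle-treated cultures served as the reference for growth inhibition in a yeast strain carrying DNA damage repair alterations exposed to each compound.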

[15] = NCI Yeast Anticancer Drug Screen. Data for the rad18 strain (AID 177); details: S. cerevisiae rad18 mutant growth inhibition, stronger effect = higher value
Method in brief: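 Test articles were incubated with altered yeast defective in DNA damage repair. Results are given as inhibition of growth versus vehicle.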

[16] = NCI Yeast Anticancer Drug Screen. Data for the mec2-1 strain (AID 157); details: S. cerevisiae mec2-1 strain, stronger effect = higher value
Method in brief: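 Vehicle-treated cultures served as reference for growth inhibition of compound-exposed mec2-1 yeast.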

[17] = at 5.0 µM (retest, dose inferred, filed as 0.5)
[18] = at 50.0 µM (retest, dose inferred, filed as 5.0)

Measured: growth inhibition

COc1cc(C(=O)/C=C/c2ccccc2O)ccc1O
active: [1]; at 11.0 µM 98% | [1]; at 33.0 µM 98% | [1]; at 100.0 µM 98% | [2]; at 3.7 µM 73% | [2]; at 11.0 µM 98% | [2]; at 33.0 µM 99% | [2]; at 100.0 µM 98% | [3]; at 3.7 µM 89% | [3]; at 11.0 µM 99% | [3]; at 33.0 µM 99% | [3]; at 100.0 µM 98% | [4]; at 3.7 µM 84% | [4]; at 11.0 µM 98% | [4]; at 33.0 µM 99% | [4]; at 100.0 µM 98% | [5]; at 11.0 µM 98% | [5]; at 33.0 µM 98% | [5]; [18] 98% | [5]; at 50.0 µM 93.2% | [5]; at 100.0 µM 98% | [6]; at 11.0 µM 99% | [6]; at 33.0 µM 98% | [6]; at 100.0 µM 98% | [7]; [18] 98% | [7]; at 50.0 µM 94.4% | [8]; at 11.0 µM 99% | [8]; at 33.0 µM 99% | [8]; at 100.0 µM 98% | [9]; [18] 98% | [9]; at 50.0 µM 92.8% | [10]; [17] 76% | [10]; at 11.0 µM 99% | [10]; at 33.0 µM 99% | [10]; [18] 97% | [10]; at 50.0 µM 94.2% | [10]; at 100.0 µM 98% | [11]; at 11.0 µM 99% | [11]; at 33.0 µM 99% | [11]; at 100.0 µM 98% | [12]; at 11.0 µM 99% | [12]; at 33.0 µM 99% | [12]; at 100.0 µM 98% | [13]; at 11.0 µM 99% | [13]; at 33.0 µM 99% | [13]; at 100.0 µM 99% | [14]; [17] 79% | [14]; [18] 98% | [14]; at 50.0 µM 91.8% | [15]; at 11.0 µM 98% | [15]; at 33.0 µM 98% | [15]; at 100.0 µM 98%
inactive: [1]; at 1.2 µM -11% | [1]; at 3.7 µM 55% | [2]; at 1.2 µM -11% | [3]; at 1.2 µM 11% | [4]; at 1.2 µM 9% | [5]; at 1.2 µM 10% | [5]; at 3.7 µM 32% | [5]; [17] 33% | [6]; at 1.2 µM -6% | [6]; at 3.7 µM 62% | [7]; [17] -4% | [8]; at 1.2 µM 19% | [8]; at 3.7 µM 42% | [9]; [17] 42% | [10]; at 1.2 µM -20% | [10]; at 3.7 µM 53% | [11]; at 1.2 µM -24% | [11]; at 3.7 µM 50% | [12]; at 1.2 µM 1% | [12]; at 3.7 µM 62% | [13]; at 1.2 µM 8% | [13]; at 3.7 µM 26% | [15]; at 1.2 µM 1% | [15]; at 3.7 µM 47%

Cc1ccc(S(=O)(=O)Oc2cc(Cl)c(Cl)cc2Cl)cc1
inactive: [1]; at 1.2 µM -1% | [1]; at 3.7 µM 4% | [1]; at 11.0 µM 9% | [1]; at 33.0 µM -5% | [1]; at 100.0 µM 17% | [2]; at 1.2 µM -2% | [2]; at 3.7 µM -4% | [2]; at 11.0 µM -7% | [2]; at 33.0 µM -9% | [2]; at 100.0 µM -12% | [3]; at 1.2 µM -1% | [3]; at 3.7 µM 9% | [3]; at 11.0 µM 27% | [3]; at 33.0 µM 28% | [3]; at 100.0 µM 66% | [4]; at 1.2 µM 0% | [4]; at 3.7 µM -2% | [4]; at 11.0 µM -6% | [4]; at 33.0 µM -9% | [4]; at 100.0 µM -8% | [5]; at 1.2 µM -2% | [5]; at 3.7 µM 6% | [5]; [17] 9% | [5]; at 11.0 µM 11% | [5]; at 33.0 µM 3% | [5]; [18] 7% | [5]; at 50.0 µM -6.5% | [5]; at 100.0 µM 17% | [16]; at 1.2 µM -1% | [16]; at 3.7 µM -1% | [16]; [17] -29% | [16]; at 11.0 µM -5% | [16]; at 33.0 µM -9% | [16]; [18] -17% | [16]; at 50.0 µM -21.8% | [16]; at 100.0 µM -6% | [7]; [17] 23% | [7]; [18] 25% | [7]; at 50.0 µM 7.65% | [8]; at 1.2 µM -2% | [8]; at 3.7 µM -6% | [8]; at 11.0 µM -10% | [8]; at 33.0 µM -18% | [8]; at 100.0 µM -18% | [9]; [17] 4% | [9]; [18] 3% | [9]; at 50.0 µM -9.8% | [11]; at 1.2 µM 1% | [11]; at 3.7 µM -9% | [11]; at 11.0 µM -14% | [11]; at 33.0 µM -9% | [11]; at 100.0 µM -8% | [12]; at 1.2 µM 1% | [12]; at 3.7 µM 1% | [12]; at 11.0 µM 2% | [12]; at 33.0 µM -6% | [12]; at 100.0 µM 8% | [13]; at 1.2 µM -19% | [13]; at 3.7 µM -14% | [13]; at 11.0 µM -18%
